Data from PubChem BioAssay (NCI).
Compounds without any hit were thinned out: in the full panel of roughly 79,000, 15% have a hit. The source made the active and inactive calls. Cut-off read from the data, not from the text of the source: active = growth inhibition above about 70%; inactive = the rest.

Assay: NCI Yeast Anticancer Drug Screen. Data for the rad50 strain (AID 155);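 note: 0% = growth of vehicle-only cultures of the same strain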
Conditions: S. cerevisiae rad50 strain growth inhibition; at 50.0 µM; hits give high values
Procedure, shortened: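 Cells are treated with compound, grown, and their growth is then scored against vehicle-only cultures of the same repair-deficient yeast strain.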

| Structure (SMILES) | growth inhibition |
| --- | --- |
| COc1ccc(C(=O)N/N=C/c2ccccc2OC)cc1 | -3.1% (inactive) |
| O=C1OC(=O)c2c(Br)c(Br)c(Br)c(Br)c21 | 5.9% (inactive) |
| CCOc1cc2c(cc1O)CC[C@@H]1[C@@H]2CC[C@]2(C)C(OS(=O)OC3CC[C@@H]4[C@H]5CCc6cc(O)c(OCC)cc6[C@@H]5CC[C@@]34C)CC[C@@H]12 (stereo partly specified) | -12.8% (inactive) |
| Cc1c(S)cnc2ccccc12 | -0.55% (inactive) |
| CCCCc1c(O)nc(NCCCC(N)C(=O)O)[nH]c1=O (stereo unspecified) | -9.55% (inactive) |
| CCCC[n+]1cccc(C(=O)c2ccccc2)c1 | 15.7% (inactive) |
| O=C1OC(c2ccc([N+](=O)[O-])cc2)=N/C1=C\c1cc(Br)ccc1O | 52.8% (inactive) |
| O=C1C(Cl)N(c2ccccc2[N+](=O)[O-])C1c1c[nH]c2ccccc12 (stereo unspecified) | -13.6% (inactive) |
| CCOC(=S)SC(=S)SC(=S)OCC | 1.15% (inactive) |
| CCCCCCCCCSc1nc2ccc(N=Cc3ccccc3O)cc2s1 | -2.85% (inactive) |
| CC(C)NP(=O)(OC1CC(C)(C)N(O)C(C)(C)C1)OC1CC(C)(C)N(O)C(C)(C)C1 | 26.1% (inactive) |
| OCC1OC(n2cnc3c(NCc4ccccc4)ncnc32)C(O)C1O (stereo unspecified) | -14.3% (inactive) |
| O/N=C1\CC2CC1C1CC3(CC3)C21 (stereo unspecified) | -6.85% (inactive) |
| CCOC(=O)c1[nH]n(-c2ccccc2)c(=O)c1C=NC(=S)c1cccnc1 | -12.3% (inactive) |
| N=c1c(C(=O)O)cccn1O | 8.1% (inactive) |
| COc1cc2c3c(c1)CCCN3CCC2 | -40.6% (inactive) |
